Tg IFNy HTS: T. gondii growth inhibition under IFN-gamma; activity change, negative = inhibition, % (concentration not given with the values); Toxoplasma gondii growth in IFN-gamma-treated host cells; hits give low values; 69,000 tested, 3.8% active; AID 1259416; in the data active = activity change below about -70%, passing the limit was not always enough;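 note: host cells are HeLa cells infected with Toxoplasma gondii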
Active calls of the source: *; i = inactive; ! = repeats disagree. This is one part of a sample in which hits are shown more often than they occur.

SMILES | Tg IFNy HTS
Cc1ccccc1CNc1nc(-c2nnc(-c3ccccc3)o2)nc2ccccc12 | -90*
O=C(NCCc1csc(-c2cccc(F)c2)n1)c1ccc(Cl)cc1 | -60
Cc1oc(-c2cccc(Cl)c2)nc1Cn1nnc(-c2nc(-c3ccncc3)no2)c1C | 12
CC[C@@]1(C2O[C@@H](C3O[C@@](O)(CO)[C@H](C)C[C@@H]3C)C[C@@H]2C)CC[C@H]([C@]2(C)CC[C@]3(C[C@H](O)[C@@H](C)[C@@H]([C@@H](C)[C@@H](OC)[C@H](C)C(=O)O)O3)O2)O1 (some centres undefined) | -80*
CCOc1ccc(N2C(=O)N(c3ccccc3C)C3CS(=O)(=O)CC32)cc1 (centres undefined) | -26
FC(F)(F)c1cc(Br)c2nc(-c3ccc(Cl)c(Cl)c3)cnc2c1 | -9
Cc1ccc(S(=O)(=O)Oc2c(C)cc(-c3nn(C)c(=O)c4ccccc34)cc2C)cc1 | -26
C=CCOCC1c2c(ncn2C)CCN1C(=O)c1cnc(C)cn1 (centres undefined) | -62
O=c1n(CN2CCOCC2)nc2c3ccccc3ncn12 | -20
NC(=O)C1CCCc2c1[nH]c1ccc(Cl)cc21 (centres undefined) | -8
O=C(Cc1cccs1)N1CCc2c([nH]c3ccccc23)C1c1ccc(Cl)cc1 (centres undefined) | -118*
Cc1cc(C)n(-c2ccc(C(=O)N3CCCC(N(C)C)CC3)cc2)n1 (centres undefined) | -1
Cc1nnsc1CN(C)C(=O)c1cc(CC(C)C)nn1C | -32
CC(c1cccc(-c2ccc3[nH]c(=O)[nH]c(=O)c3c2)c1)N1CCCC1 (centres undefined) | -71*
O=C1CCCN1C1CCN(c2ncccc2C(F)(F)F)CC1 | -2
O=C(c1ccccc1)c1ccc2[nH]c(=S)[nH]c2c1 | -94*
O=C(NCCN1C(=O)CSC1=O)c1ccc(Oc2ncccn2)cc1 | 29
CC(=O)Nc1nonc1-c1ccccc1 | 0
CCCCN(Cc1ccco1)C(=O)c1c(C)nc2ncccn12 | -38
CSc1nc(-c2cccs2)cc(C(F)(F)F)c1C#N | 89
CCOc1ccc(C(=O)NCCc2sc(-c3cccc(C)c3)nc2C)cc1 | 117
Cc1cc(N2CC(c3cccnc3)C2)c2cc3c(cc2n1)OCO3 | -11
O=C(Cn1ncc2c(N3CCOCC3)ncnc21)NCc1ccccc1Cl | 74
COc1ccc(-c2c(C)c3ccc(OCC(C)=O)cc3oc2=O)cc1 | 202
Cc1oc(-c2ccccc2)nc1Cc1noc(-c2cccnc2)n1 | -87*
SMILES | Tg IFNy HTS
CC(COc1ccccc1)N(CCCl)Cc1ccccc1 (centres undefined) | 5
Cc1ccc(C2(O)CCN(CC(=O)NCc3ccccn3)CC2)nc1 | 3
Cc1ccc(CN(C)Cc2ccc(C#CC(C)(C)O)s2)o1 | 14
Cc1noc(C)c1-n1sc(=O)n(-c2ccc(F)cc2)c1=O | -4
Cc1ncsc1C(=O)NC(Cc1cc(=O)[nH]c(-c2ccccn2)n1)c1ccc(F)cc1 (centres undefined) | -15
O=C(CCCOc1ccc(Cl)cc1Cl)NCCc1nc2ccccc2[nH]1 | -35
CCOC(=O)c1c(NC(=O)C2CC(=O)OC23CCCCC3)sc2c1CC(C)(C)OC2 (centres undefined) | -96*
COc1ccccc1-c1noc(-c2c(O)c3cc(F)ccc3n(C)c2=O)n1 | -29
Cc1c(N(C)C)c(=O)n(-c2ccccc2)n1C | 8
CC(C)C1Oc2cc3oc(=O)ccc3cc2/C1=N\NC(N)=S (centres undefined) | 9
CCCNC(=O)Cn1ncc2c(N3CCCCC3)ncnc21 | 18
COc1ccc(Cl)cc1NC(=O)Cn1ncc2c(N3CCCC3)ncnc21 | -81*
Cc1cnc(N2CCC3(CC(Nc4ncccc4F)CO3)C2)nc1 (centres undefined) | -3
CC1COC2(CCCN(C(=O)c3ccc4ccccc4n3)C2)C1 (centres undefined) | 5
CCCc1nnc(C(=O)N2Cc3cnn(CCO)c3C2)o1 | -51
COc1ccc(CN(C)C[C@@H]2OCCCC[C@H](C)Oc3ccc(NC(=O)C4CCCCC4)cc3C(=O)N([C@H](C)CO)C[C@H]2C)cc1 | -25
Cc1oc(CSCc2cc(C(=O)O)c(C)o2)cc1C(=O)O | 8
CC(=O)Nc1ccc(OCc2ncc(C(F)(F)F)cc2Cl)cc1 | -44
C=C[C@@H]1C[C@]1(NC(=O)[C@@H]1C[C@@H](Oc2ncc(OC)c3ccc(Cl)cc23)CN1C(=O)[C@@H](NC(=O)OC(C)(C)C)C(C)(C)C)C(=O)NS(=O)(=O)C1CC1 | -73*
Cn1cc(Cl)c(-c2noc(-c3ccccc3C(F)(F)F)n2)n1 | 70
CO[C@@H]1CN(C)C(=O)c2cc(NC(=O)Nc3ccccc3F)ccc2OC[C@@H](C)N(C(=O)c2cnccn2)C[C@H]1C | 44
COc1ccc(C(=O)NCCc2csc(-c3ccc(F)cc3)n2)cc1OC | 25
O=C1CCCN1CC1CN(CC2CCOC2)Cc2nccn2C1 (centres undefined) | 0
Cc1ccc(-c2cc(C(=O)NCc3nc(Cc4ccccc4)no3)no2)cc1 | 33
O=C1CNC(=S)N1CCc1ccccn1 | 19
SMILES | Tg IFNy HTS
O=C(Nc1ccncc1)Nc1ccc(-c2nc(N3CCOCC3)nc(N3C4CCC3COC4)n2)cc1 | -74*
CCOc1ccccc1NS(=O)(=O)c1cccs1 | 3
O=C(c1ccco1)N1CCC2O[C@H](COCCN3CCCC3)CCC21 (some centres undefined) | -4
CN(C)CCN1C2(CCN(Cc3nccs3)C2)c2ccccc2S1(=O)=O (centres undefined) | 0
COc1ccccc1NC(=O)Cn1c(=O)cc(-c2nc(C3CC3)no2)c2ccccc21 | -8
CCOc1ccccc1NC(=O)c1nnn(Cc2nc(-c3ccccc3OC)oc2C)c1C | 355
Cc1ccc(C)c(NC(=O)Cn2ncc3c(N4CCCCCC4)ncnc32)c1 | 63
Cc1ccc(-c2nc3c(s2)CN(S(=O)(=O)c2ccccc2C)CC3)cc1 | -90*
COc1cc(CNC(=O)C2(C)CCN(C(=O)c3ccccc3C)CC2)cc(OC)c1 | 18
CN(Cc1n[nH]c2c1CCCCC2)C(=O)c1cc(-c2cccn2C)n[nH]1 | -63
CC(C)(C)c1cc(-c2nc(-c3ccc(C(F)(F)F)cc3)no2)n(Cc2ccccc2)n1 | -14
O=C(NCCc1ccc(Cl)cc1)C(c1ccccc1)c1ccccc1 | -11
CC(C)N1CCC2(CC1)CC(NC1CCOCC1)c1ccccc1O2 (centres undefined) | -11
Cc1nc(CCNC(=O)[C@H]2CCCN2S(=O)(=O)c2ccc(C)c(C)c2)cs1 | 10
CC1CCN(c2ncnc3c2cnn3CC(=O)NC2CCCCCC2)CC1 | -64
C=CCC1(CC=C)CCN1C(=O)c1cc(=O)c2cc(C)c(C)cc2o1 | 3
N#Cc1c(N)nc(Sc2ccc(Cl)cc2)c(C#N)c1-c1ccccc1 | -92*
CCCCOc1cc(C(=O)NCCN(CC)CC)c2ccccc2n1 | -28
COc1ccc(C)cc1NC(=O)Cn1c(=O)cc(-c2nc(C3CC3)no2)c2ccccc21 | -87*
Cc1nn(CC(=O)NC2CC2)c(=O)c2nc(-c3ccccc3)sc12 | 0
Fc1cccc(CSc2nc(Nc3ccc4c(c3)OCO4)c3ccccc3n2)c1 | -48
Cc1cc(C)c(NC(=O)Cn2c(=O)cc(-c3nc(C4CC4)no3)c3ccccc32)c(C)c1 | -27
O=C(NCc1cccc(F)c1)c1nc(CS(=O)(=O)c2ccc(Cl)cc2)no1 | -87*
CCCCOc1ccc(CNC(=O)Cn2ncc3c(N4CCCCCC4)ncnc32)cc1 | -99*
COC(=O)c1c(NCCO)c2cccc(Cl)c2[nH]c1=O | 3
CCS(=O)(=O)N1C[C@@H]2COC[C@]2(COCc2csc(C)n2)C1 | 4

Assay outcomes as filed in PubChem.
